Screens (PubChem BioAssay)
RORgamma inh = blocks mouse ROR gamma transcriptional activity; AID 2551; P51450; Potency, µM (series often up to 53.6 µM), without a hit: at the highest dose activity change, negative = inhibition, hits mostly inhibitors; 5.4% of 310,000 active; Drosophila S2 Gal4-RORgamma UAS-luciferase reporter, 20 h; note: nearly all actives have a fitted effect of over 60% in size
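Luciferase reporter read in Schneider cells carrying Gal4-RORγ (mouse) and UAS-Photinus luciferase; cells given compound 1 h before 700 uM copper sulfate induction, then incubated 20 h at ambient temperature.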
Tau fluor counter = counter-screen for tau fibril formation inhibitors | AID 1463 | tau K18 P301L Alexa594 fluorescence, heparin fibrillization | 0.93% of 280,000 active | Potency, µM (series often up to 57.7 µM), for the others: at the highest dose activity change, negative = decrease; note: nearly all actives have a fitted effect of over 55% in size
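Human K18 P301L tau (15 uM unlabeled plus 0.24 uM Alexa 594-labeled, final) in 100 mM sodium acetate pH 7 was mixed with compound and 20 uM heparin and incubated 6 hr at 37 C.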
Tau fibril ThT = blocks human tau fibril formation measured by thioflavin T | recombinant tau K18 P301L (four-repeat tau fragment), heparin-induced fibrillization, ThT fluorescence | P10636 | Potency, µM (highest dose often 57.4 µM), without a hit: top-dose activity, negative = inhibition, actives largely listed as inhibitors | 2.1% of 270,000 active; note: nearly all actives have a fitted effect of over 55% in size
Target sequence (P10636 561-689 P618L limits assumed): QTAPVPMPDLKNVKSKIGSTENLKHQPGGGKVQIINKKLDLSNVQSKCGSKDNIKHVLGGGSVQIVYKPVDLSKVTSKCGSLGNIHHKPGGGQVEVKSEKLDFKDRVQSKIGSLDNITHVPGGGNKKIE
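Aggregation was driven by heparin (20 uM final) acting on recombinant tau […] bearing P301L in 100 mM sodium acetate pH 7; fibrils were detected with Thioflavin T.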
VP16 counter = inhibits Gal4-VP16 luciferase reporter, ROR gamma counter-screen; 3.5% of 310,000 active; Drosophila S2 Gal4-VP16 UAS-luciferase, luminescence, 20 h; Potency, µM (series often up to 53.6 µM), for inactives: at the highest dose activity, negative = inhibition, usual class: inhibitors; AID 2546;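 note: Gal4-VP16 expression switched on by copper sulfate through the metallothionein promoter; nearly all actives have a fitted effect of over 50% in size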
Tau fibril FP = inhibitors of human tau fibril formation; 0.39% of 280,000 active; P10636; Potency, µM (titrated, usually from 57.7 µM), inactives show at the highest dose activity, negative = inhibition, hits mostly inhibitors; K18 P301L tau heparin fibrillization, Alexa594 FP, 6 h; AID 1468; note: nearly all actives have a fitted effect of over 55% in size
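Compound effects on tau fibrillization are measured by Alexa 594 fluorescence polarization (ex 555, em 632 nm). K18 P301L tau is used at 15 uM with 0.24 uM labeled tracer, and 20 uM heparin induces aggregation over 6 hr at 37 C.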
An asterisk follows results filed as active; ? = inconclusive; . = no result given; [ ] = another dose, or the depositor's remark. The list is not random: actives were taken first. Their share in the collection is about 7.3%. Calls come from the whole dose curve; as a rule, active = well fitted curve in the direction sought with a large enough effect; inconclusive = small, poorly fitted or top-dose-only effect, or another doubt; inactive = no such curve, though single readings can be large; an effect the other way counts as inactive or inconclusive. % is set by controls: 0 for no effect and ±100 for the full control effect; potency is the fitted concentration of half-maximal effect.

SMILES	RORgamma inh	Tau fluor counter	Tau fibril ThT	VP16 counter	Tau fibril FP
CCn1c(C)c(C(C)=O)c(N2CCN(c3ccc(OC)cc3)CC2)nc1=S	-27%	-28%	28µM*	1%	?
Cc1ccc(NC(=O)CCC(=O)NNC(=S)Nc2ccc(F)cc2F)cc1C	-31%	.	.	-16%	.
Cc1ccc(OCCn2cc(/C=N/NC(=O)c3ccncc3)c3ccccc32)cc1	5µM*	13µM*[quencher]	-8%	11µM*	5%
Cc1ccc(C(=O)Nc2nccs2)cc1S(=O)(=O)N1CCCCC1	14µM*	-24%	-8%	?	-19%
CCOC(=O)c1c(-c2ccccc2)csc1NC(=O)c1cc(=O)c2ccc(C)cc2o1	.	-12%	0%	.	-9%
O=C(C[n+]1ccc(C(=O)N/N=C/c2ccc(Br)cc2)cc1)c1ccccc1	-27%	?	13µM*	-1%	-9%
CCCC(C)NC(=S)Nc1cc(C)cc(C)c1 (configuration not stated)	1.4µM*	-13%	-2%	6.3µM*	0%
Cc1nnc(N2CCN(c3ccccc3)CC2)c2c1nnn2Cc1ccc(F)cc1	.	-13%	-5%	.	6%
O=C(CSc1ncnc2c1nnn2Cc1ccccc1F)NCC1CCCO1 (configuration not stated)	13µM*	.	.	-29%	.
COc1ccc(CCNC(=O)Cc2c(C)c3ccc(O)c(C)c3oc2=O)cc1OC	.	-7%	-2%	.	-6%
O=C1c2ccccc2C(=O)N1CCCc1c[nH]c2ccc(Cl)cc12	?	11µM*[quencher]	-18%	3%	-14%
C=CCc1cccc2cc(C(=O)Nc3ccc(CC(=O)O)cc3)c(=O)oc12	4µM*	-4%	?	?	5%
Cc1ccc(-n2c(C)cc(/C=N/NC(=O)c3ccncc3)c2C)c(C)c1	19%	-22%	-10%	-6%	0%
CC(C)OC(=O)c1cccc(NC(=O)Cn2nnc3sc4c(c3c2=O)CCCC4)c1	.	?	-11%	.	?
COc1cc(CN2CCC(C(=O)NCC(C)(C)CN(C)C)CC2)ccc1OCc1ccccc1	18%[1.91 µM]	.	.	11%	.
COC(=O)Cc1[nH]n(-c2nc3ccccc3s2)c(=O)c1C(C)=Nc1ccc(Cl)cc1	11µM*	-4%	?	-20%	3%
CC(C)NC(=O)N1CCC2(CC1)CCN(C(=O)c1ccncc1)CC2	-10%	.	.	-18%	.
COc1ccc(CNC(=O)Cn2ccc3cc(S(=O)(=O)N4CCCC4)ccc32)c(OC)c1	.	-12%	5%	.	3%
Cc1cc(C(=O)N/N=C/c2cc(Br)cc([N+](=O)[O-])c2O)c2ccccc2n1	2µM*	?	7.9µM*	3.2µM*	?
Cc1ccc2c(-c3csc(N)n3)c[nH]c2c1	9%	.	.	-1%	.
CCCCc1ccccc1NC(=S)NC1CCCC1	3.2µM*	.	.	4.5µM*	.
C=CCN1C(=O)/C(=C/c2ccc(O)cc2)S/C1=N/c1nccs1	-8%	3.5µM*[quencher]	?	-21%	?
CCOc1ccc(C(=O)N2CCc3ccccc32)cc1OCC	8%	.	.	-1%	.
O=C(c1ccncc1)N1CCC[C@@]2(CCN(Cc3cc(C(F)(F)F)cc(C(F)(F)F)c3)C2)C1	20%	.	.	-3%	.
Cc1nnc(C)n1/N=C/c1ccccc1	-10%	-6%	-2%	-4%	0%
O=C(Nc1ccc(N=Nc2ccccc2)cc1)c1cccc(Cl)c1	-32%	-9%	3.2µM*	?	1%
